High-throughput results deposited in PubChem BioAssay by The Scripps Research Institute Molecular Screening Center.
SF1 inhibitor: inhibitors of human SF-1, primary screen, cell-based, CHO-K1, Gal4-SF-1 LBD, luciferase luminescence. AID 525, 2006. Steroidogenic factor 1 (Homo sapiens), Q13285. CHO-K1 Gal4-SF-1 LBD luciferase reporter. inhibition, % at 10 µM. hit rate 0.55% among 65,000;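 active = inhibition above the mean inhibition of all tested compounds plus 3 SD, cut at about 48% in these data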;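 also: 0% = SF-1 transfected cells with DMSO and 100% = mock-transfected cells lacking SF-1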
Target sequence (Q13285 whole entry, looked up, the tested form may be a part): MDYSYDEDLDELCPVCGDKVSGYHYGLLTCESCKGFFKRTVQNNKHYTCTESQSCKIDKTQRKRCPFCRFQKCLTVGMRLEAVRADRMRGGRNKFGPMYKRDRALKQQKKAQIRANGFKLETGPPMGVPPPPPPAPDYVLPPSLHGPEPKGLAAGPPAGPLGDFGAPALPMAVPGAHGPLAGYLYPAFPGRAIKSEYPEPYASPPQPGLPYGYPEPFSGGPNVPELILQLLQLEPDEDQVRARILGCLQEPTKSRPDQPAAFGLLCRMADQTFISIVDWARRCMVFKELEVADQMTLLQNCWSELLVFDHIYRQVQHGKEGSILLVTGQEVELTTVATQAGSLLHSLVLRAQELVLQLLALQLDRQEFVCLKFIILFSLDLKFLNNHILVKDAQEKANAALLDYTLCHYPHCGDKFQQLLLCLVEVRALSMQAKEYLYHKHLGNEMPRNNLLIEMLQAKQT
An asterisk follows results filed as active. Only a selection was taken, and hits are over-represented in it overall.

Screening O=C(CN1CCN(CC(=O)Nc2ccccn2)CC1)Nc1ccccn1 returned SF1 inhibitor 8.
For O=C1CC(CCC(=O)NC2CC2)c2ccccc2N1 (configuration not stated) the results were SF1 inhibitor 2.
O=C(CCCC(=O)N(CC(=O)NC1CCCCC1)CC1CCCO1)Nc1ccccn1 (configuration not stated) was read as SF1 inhibitor -1.
Screening COC(=O)Nc1ccc(OCc2ccccc2)cc1 returned SF1 inhibitor -72.
Screening CCCN(Cc1ccccc1)C(=O)Nc1ccc2c(c1)nnn2C returned SF1 inhibitor -33.
For CCCCN(CC)C(=O)c1ccc(Cl)c(Cl)c1 the results were SF1 inhibitor -20.
Cc1cc(C)nc(SCC(=O)N2CCCCC2)n1 was read as SF1 inhibitor 8.
For COCCNC(=O)CSCc1nc(-c2ccc(SC)cc2)oc1C the results were SF1 inhibitor 90*.
`COC(=O)Cn1c(C)nc2c(sc3nc(C)cc(C)c32)c1=O` gave SF1 inhibitor -50.
Screening O=C(c1cc2c(=O)oc3ccccc3c2s1)N1CCN(c2ncccn2)CC1 returned SF1 inhibitor -4.
COc1ccccc1OC(=O)C1CC(=O)N(c2ccc(Cl)cc2)C1 (configuration not stated) was read as SF1 inhibitor 6.
Screening CC(C)(CC(=O)O)Cc1nc(-c2ccc(Cl)cc2)no1 returned SF1 inhibitor -63.
CCC(=O)Nc1nc(C)cc(SCC(=O)OC)n1 was read as SF1 inhibitor 2.
Screening COc1ccc(CCNc2ncnc3c2oc2ccccc23)cc1OC returned SF1 inhibitor 72*.
For Cc1ccc2c(c1)NC(=O)C(CC(=O)NCCCN1CCN(c3cc(Cl)ccc3C)CC1)O2 (configuration not stated) the results were SF1 inhibitor 13.
`Cc1ccc(-c2cc3nc(C)cc(NCc4ccco4)n3n2)cc1` gave SF1 inhibitor -51.
Screening CCCCOc1ccc(-c2ncc(Cl)cn2)cc1 returned SF1 inhibitor -26.
For COc1ccc(-c2nc(SC)n(C(=O)c3ccco3)n2)cc1 the results were SF1 inhibitor -58.
`CCN1CCN(c2ncc(C(=O)N3CCCc4ccccc43)c3ccccc23)CC1` gave SF1 inhibitor -15.
For Cc1ccc(CNc2nc3ccccc3s2)s1 the results were SF1 inhibitor 61*.
For Cc1cc(NC(=O)c2noc3c2CCCCC3)no1 the results were SF1 inhibitor -39.
Screening CC1=C(c2ccc(C)cc2)S(=O)(=O)N(CC(=O)O)C1=O returned SF1 inhibitor 3.
For Cc1ccccc1NC(=O)CSc1[nH]c(=O)cc(C)c1C#N the results were SF1 inhibitor 0.
`FC(F)(F)c1ccc(N2CCN(c3cc(-c4ccccc4)nc4ncnn34)CC2)nc1` gave SF1 inhibitor 71*.
O=C(Nc1nc(-c2ccc(Cl)s2)cs1)c1ccncc1 was read as SF1 inhibitor 63*.
For COc1cccc(CC(NC(C)=O)C(=O)NC2CCN(c3c4c(nc5ncnn35)CCC4)CC2)c1 (configuration not stated) the results were SF1 inhibitor -72.
COc1ccc(C(=O)Nc2cccc(OC)c2)cc1 was read as SF1 inhibitor -81.
For COc1cccc(OC)c1NC(=O)Cc1nn(C)c(=O)c2ccccc12 the results were SF1 inhibitor -3.
Screening COC(=O)c1sc(NC(=O)CSc2nnnn2-c2ccc(C)cc2C)nc1C returned SF1 inhibitor 22.
For CCn1c(C)nc2cc(-c3nc4n(n3)Cc3ccccc3-4)ccc21 the results were SF1 inhibitor 96*.
Screening O=c1oc2ccccc2cc1NCc1ccccc1O returned SF1 inhibitor -8.
Screening Cc1cnc(NC(=O)c2ccco2)s1 returned SF1 inhibitor -53.
For Cc1csc(SCCN2C(=O)c3ccccc3C2=O)n1 the results were SF1 inhibitor -65.
CCOc1ccc(S(=O)(=O)Nc2ccccc2C(=O)NCC2CCCO2)cc1 (configuration not stated) was read as SF1 inhibitor 10.
Cc1ccc2[nH]c3c(N4CCCCCC4)ncnc3c2c1 was read as SF1 inhibitor 74*.
For CCOC(=O)Cn1c(CN2CC(C)OC(C)C2)nc2c1c(=O)n(C)c(=O)n2C (configuration not stated) the results were SF1 inhibitor 0.
Screening CCN1C=CC(=C2C(=O)c3ccccc3C2=O)C=C1 returned SF1 inhibitor 80*.
`CCOC(=O)Cn1c(=O)c2c(nc(Br)n2Cc2ccc(Cl)cc2)n(C)c1=O` gave SF1 inhibitor 0.
`Cc1cc(C)n(-c2cc(-n3nc(C)cc3C)ncn2)n1` gave SF1 inhibitor 20.
`O=C(Cn1c(=O)sc2ccccc21)NCCOc1ccccc1F` gave SF1 inhibitor -10.
`O=C(c1ccncc1)N1C2C=CC(C2)C1(C(F)(F)F)C(F)(F)F` (configuration not stated) gave SF1 inhibitor -12.
Cc1cccc(CN2CCN(CC(=O)NCc3ccc(F)cc3)C2=O)c1 was read as SF1 inhibitor 3.
Screening Cc1oc2cc(O)cc(O)c2c(=O)c1-c1ccc2c(c1)OCCCO2 returned SF1 inhibitor -50.
For CCn1c(SCC(=O)Nc2nc3c(s2)CCCC3)nc2c1c(=O)n(C)c(=O)n2C the results were SF1 inhibitor 11.
Screening Cc1ccc(SCCNC(=O)C(CO)(CO)CO)cc1 returned SF1 inhibitor -5.
O=C(Nc1ccc(N2CCOCC2)cc1)c1cnsn1 was read as SF1 inhibitor 69*.
Screening Cn1c(=O)c2c(nc(CN3CCN(C(=O)c4ccco4)CC3)n2Cc2ccc(F)cc2)n(C)c1=O returned SF1 inhibitor -12.
Screening Oc1c(CN2CCOCC2)cc(COCc2ccccc2)c2cccnc12 returned SF1 inhibitor 73*.
CC(C)CNC(=O)CN(C1CCCCC1)S(=O)(=O)c1ccccc1 was read as SF1 inhibitor 15.
Cc1ccc(C)c(S(=O)(=O)c2c(N)n(/N=C/c3ccco3)c3nc4ccccc4nc23)c1 was read as SF1 inhibitor 15.
COc1ccc(-c2noc(C3CCCN(C(=O)CCc4ccccc4)C3)n2)cc1 (configuration not stated) was read as SF1 inhibitor 4.
O=C(Nc1ccccc1)N(O)c1ccc(Cl)cc1 was read as SF1 inhibitor -58.
For Cc1nn(-c2nc3ccccc3s2)c(N)c1-c1ccccc1 the results were SF1 inhibitor -60.
Screening COc1ccc2sc(NC(C)=O)nc2c1 returned SF1 inhibitor -50.
For COCCn1c(C)cc(C(=O)COC(=O)C23CC4CC(CC(O)(C4)C2)C3)c1C the results were SF1 inhibitor -77.
CC(=O)C1=C(c2ccccc2)NC(=O)NC1c1ccccc1OCC#N (configuration not stated) was read as SF1 inhibitor 6.
For Cc1cc(NC(=O)c2ccc3c(c2)OCCO3)no1 the results were SF1 inhibitor 51*.
For CCOC(=O)CSC(CC)C(=O)Nc1nnc(C(C)C)s1 (configuration not stated) the results were SF1 inhibitor -18.
